Assay results reported in PubChem BioAssay (NCI).
Compounds without any hit were thinned out: in the full panel of roughly 79,000, 15% have a hit. Active and inactive are the calls of the source. Cut-off read from the data, not from the text of the source: active = growth inhibition above about 70%; inactive = the rest.

Tests used:
[1] = NCI Yeast Anticancer Drug Screen. Data for the rad50 strain (AID 155);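 note: 0% = growth of vehicle-only cultures of the same strain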; conditions: S. cerevisiae rad50 strain growth inhibition, stronger effect = higher value
Procedure, shortened: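 Yeast carrying a defined DNA repair defect were exposed to test compounds, and growth was compared with vehicle-treated controls to give percent inhibition.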

[2] = NCI Yeast Anticancer Drug Screen. Data for the mec2-1 strain (AID 157); conditions: S. cerevisiae mec2-1 strain, stronger effect = higher value
Procedure, shortened: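 Cells of the genetically defined mec2-1 yeast strain are incubated with test compound. Inhibition of growth is calculated against vehicle-treated controls.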

[3] = NCI Yeast Anticancer Drug Screen. Data for the sgs1 mgt1 strain (AID 161);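 note: 0% = growth of cultures given vehicle only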; conditions: S. cerevisiae sgs1 mgt1 strain, stronger effect = higher value
Procedure, shortened: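 Test agents were incubated with a DNA-repair-mutant yeast strain. Growth was then read and compared against vehicle-treated controls.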

[4] = NCI Yeast Anticancer Drug Screen. Data for the cln2 rad14 strain (AID 165);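 note: 0% = growth equal to vehicle treated cultures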; conditions: S. cerevisiae cln2 rad14 strain, stronger effect = higher value
Procedure, shortened: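 The screen exposed genetically defined yeast (cln2 rad14) to test compounds and scored growth inhibition relative to vehicle-treated controls.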

[5] = NCI Yeast Anticancer Drug Screen. Data for the bub3 strain (AID 167); conditions: S. cerevisiae bub3 mutant strain, stronger effect = higher value
Procedure, shortened: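 Compounds were applied to a genetically altered yeast strain carrying a cell-cycle control defect. Growth inhibition was scored against vehicle-treated controls.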

[6] = NCI Yeast Anticancer Drug Screen. Data for the mlh1 rad18 strain (AID 175); conditions: S. cerevisiae mlh1 rad18 strain growth inhibition, stronger effect = higher value
Procedure, shortened: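 Compound-treated yeast growth, normalised to vehicle controls. Strain bears defined DNA repair mutations.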

[7] = at 5.0 µM (retest, dose inferred, filed as 0.5)
[8] = at 50.0 µM (retest, dose inferred, filed as 5.0)

Measured: growth inhibition

CCCOC(=O)C(Br)C(Br)C(=O)OCCC (stereo not given)
active: [1]; [8] 97% | [1]; at 50.0 µM 90.5% | [2]; [8] 98% | [2]; at 50.0 µM 93% | [3]; [8] 100% | [3]; at 50.0 µM 93.5% | [4]; [8] 101% | [4]; at 50.0 µM 91% | [5]; [8] 100% | [5]; at 50.0 µM 91.8% | [6]; [8] 98% | [6]; at 50.0 µM 90.5%
inactive: [1]; [7] 60% | [2]; [7] 57% | [3]; [7] 36% | [4]; [7] 59% | [5]; [7] 46% | [6]; [7] 44%

Cc1nc(C(N)=S)sc1/C(CC(=O)C(=O)Nc1cccc2ccc(O)cc12)=N\NC(=O)c1ccncc1
inactive: [1]; [7] 25% | [1]; [8] 31% | [1]; at 50.0 µM 21.8% | [2]; [7] 16% | [2]; [8] 18% | [2]; at 50.0 µM 7.5% | [3]; [7] 9% | [3]; [8] 28% | [3]; at 50.0 µM -4.85% | [4]; [7] 14% | [4]; [8] 33% | [4]; at 50.0 µM -10.8% | [5]; [7] 32% | [5]; [8] 29% | [5]; at 50.0 µM 13.1% | [6]; [7] 14% | [6]; [8] 35% | [6]; at 50.0 µM 16.4%

S=C(Nc1ccc(N=Nc2ccccc2)cc1)SCc1ccccc1
inactive: [1]; [7] 1% | [1]; [8] 16% | [1]; at 50.0 µM 63.3% | [2]; [7] 3% | [2]; [8] 25% | [3]; [7] 4% | [3]; [8] 28% | [4]; [7] 3% | [4]; [8] 8% | [5]; [7] -1% | [5]; [8] 11% | [6]; [7] -6% | [6]; [8] 59%
active: [2]; at 50.0 µM 97.7% | [3]; at 50.0 µM 95.6% | [4]; at 50.0 µM 89.6% | [5]; at 50.0 µM 98.5% | [6]; at 50.0 µM 96%

CS/C(=N\N=C(/C)c1ccccn1)N1CCN(c2ccccn2)CC1
active: [1]; at 50.0 µM 98.1% | [2]; at 50.0 µM 82.2% | [3]; [8] 96% | [3]; at 50.0 µM 98.6% | [4]; [8] 84% | [5]; [8] 94% | [5]; at 50.0 µM 91.2% | [6]; [8] 98% | [6]; at 50.0 µM 87.5%
inactive: [1]; [7] 1% | [1]; [8] 22% | [2]; [7] -1% | [2]; [8] 14% | [3]; [7] -1% | [4]; [7] -5% | [4]; at 50.0 µM 64.2% | [5]; [7] -7% | [6]; [7] -8%

Cc1ccccc1C(O)(c1ccccc1C)C1(O)CCN(C)CC1
active: [1]; at 50.0 µM 86.2% | [2]; at 50.0 µM 96.7% | [3]; at 50.0 µM 96.2% | [4]; at 50.0 µM 91.8% | [5]; at 50.0 µM 96.2% | [6]; at 50.0 µM 98.7%
inactive: [1]; [7] 0% | [1]; [8] -3% | [2]; [7] -4% | [2]; [8] 0% | [3]; [7] 2% | [3]; [8] -10% | [4]; [7] -7% | [4]; [8] -11% | [5]; [7] -4% | [5]; [8] -11% | [6]; [7] 13% | [6]; [8] -2%

O=C(OCc1ccccc1CN1CCOCC1)c1cccc(Br)c1
active: [3]; [8] 82% | [3]; at 50.0 µM 82.8%
inactive: [1]; [7] 2% | [1]; [8] 32% | [1]; at 50.0 µM 43.5% | [2]; [7] -4% | [2]; [8] 3% | [2]; at 50.0 µM 9.4% | [3]; [7] -4% | [4]; [7] -5% | [4]; [8] -3% | [4]; at 50.0 µM -4.15% | [5]; [7] 2% | [5]; [8] 42% | [5]; at 50.0 µM 52.2% | [6]; [7] 21% | [6]; [8] 40% | [6]; at 50.0 µM 6.65%

O=C1C=C(Cl)C(=O)C2=C1CCCC2
inactive: [1]; [7] 10% | [2]; [7] 11% | [3]; [7] 8% | [3]; at 50.0 µM 61.1% | [4]; [7] -1% | [4]; [8] 48% | [4]; at 50.0 µM 59.2% | [5]; [7] 1% | [6]; [7] 20%
active: [1]; [8] 89% | [1]; at 50.0 µM 95.2% | [2]; [8] 98% | [2]; at 50.0 µM 70.8% | [3]; [8] 98% | [5]; [8] 98% | [5]; at 50.0 µM 99.2% | [6]; [8] 98% | [6]; at 50.0 µM 93.9%

ON1CCc2c([nH]c3ccccc23)C1c1ccc(Cl)cc1 (stereo not given)
active: [1]; [8] 93% | [2]; [8] 91% | [3]; [8] 98% | [3]; at 50.0 µM 85.4% | [4]; [8] 88% | [5]; [8] 96% | [6]; [8] 96% | [6]; at 50.0 µM 79.2%
inactive: [1]; [7] -8% | [1]; at 50.0 µM 54.5% | [2]; [7] -9% | [2]; at 50.0 µM 34.4% | [3]; [7] 1% | [4]; [7] -8% | [4]; at 50.0 µM 55.7% | [5]; [7] -6% | [5]; at 50.0 µM 40.1% | [6]; [7] -2%

CC(=O)Nc1cccc2c1ccc1ccc3ccccc3c12
inactive: [1]; [7] 13% | [1]; [8] 21% | [2]; [7] -1% | [2]; [8] 9% | [2]; at 50.0 µM 61.2% | [3]; [7] 4% | [3]; [8] 20% | [4]; [7] -12% | [4]; [8] -11% | [4]; at 50.0 µM -3.25% | [5]; [7] 3% | [5]; [8] -1% | [5]; at 50.0 µM 5.75% | [6]; [7] 32% | [6]; [8] 52%
active: [1]; at 50.0 µM 77.3% | [3]; at 50.0 µM 71.2% | [6]; at 50.0 µM 71%

O=C(c1ccc([N+](=O)[O-])cc1)c1[nH]c2ccccc2c(=O)c1-c1ccccc1
inactive: [1]; [7] -2% | [2]; [7] 14% | [3]; [7] 0% | [4]; [7] -3% | [5]; [7] -2% | [6]; [7] 25%
active: [1]; [8] 96% | [1]; at 50.0 µM 98% | [2]; [8] 99% | [2]; at 50.0 µM 99% | [3]; [8] 99% | [3]; at 50.0 µM 98.6% | [4]; [8] 95% | [4]; at 50.0 µM 98.6% | [5]; [8] 98% | [5]; at 50.0 µM 98.7% | [6]; [8] 99% | [6]; at 50.0 µM 99%
